# From PubChem BioAssay (EPA / NIEHS)
# Activity calls are given as the source filed them. Rule for the calls: active = hit-call score of the fitted dose curve at least 0.9, where 1 is the maximum; inactive = score below 0.9.
# Experiment: APR_HepG2_MitoMass_72hr: Apredica 72-hour HepG2 Assay for Mitochondrial Mass (AID 2282924);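 note: MitoTracker Red CMXRos stain intensity per cell imaged as mitochondrial mass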
# Details: high-content imaging, actives raise or lower the signal
# Experimental: APR_HepG2_72hr is a cell-based, multiplexed-readout assay that uses HepG2, a human liver cell line, with measurements taken at 72 hours after chemical dosing in a 384-well plate.APR_HepG2_MitoMass_72hr is one of 10 assay component(s) measured or calculated from the APR_HepG2_72hr assay. It is designed to make measurements of cell phenotype, a form of morphology reporter, as detected with fluorescence intensity signals by HCS Fluorescent Imaging technology.Data from the assay component APR_HepG2_MitoMass_72hr was analyzed into 1 assay endpoint. This assay endpoint, APR_HepG2_MitoMass_72hr, was analyzed with bidirectional fitting relative to DMSO as the negative control and baseline of activity. Using a type of morphology reporter, gain or loss-of-signal activity can be used to understand changes in the signaling. Furthermore, this assay endpoint can be referred to as a primary readout, because this assay has produced multiple assay endpoints where this one serves a signaling function. To generalize the intended target to other relatable targets, this assay endpoint is annotated to the cell morphology intended target family, where the subfamily is organelle conformation.
# Cells were treated with dimethyl sulfoxide (DMSO) as a solvent control at a final concentration of 0.5% v/v or with compounds in DMSO with a resulting final DMSO concentration of 0.5% v/v. Compound treatment was done at concentrations of 0.39, 0.78, 1.56, 3.12, 6.24, 12.5, 25, 50, 100, and 200 uM in duplicate on each plate. Cells were treated with compounds for 1, 24, or 72 hr. Carbonyl […] m-chloro-phenylhydrazone (CCCP) and taxol were used as positive controls for mitochondrial function and cytoskeletal stability, respectively; DMSO served as the negative control for this experiment. Cells were fixed by the direct addition of 50 uL formaldehyde in Hank's Balanced Salt Solution (HBSS) to a final concentration of 3.7%. After incubation in the fixation medium for 30 min at room temperature (293-298 K), cells were rinsed twice with HBSS and treated with cell permeabilization buffer (16 uL of 0.5% Triton X-100) for 10 min at room temperature (293-298 K) before labeling. For mitochondrial membrane potential and mitochondrial measurements, pre-fixed cells were incubated with 50 uL of MitoTracker Red CMXRos (Invitrogen) at a concentration of 250 nM for 30 min before fixation. In the remaining cases, post-fixed cells were labeled by incubation with a multiplexed mixture of primary antibodies in HBSS for 60 min at room temperature (293-298 K) to detect immunoreactivity of c-Jun (1:500), phospho-histone H3 (1:100), phospho-histone H2A.x (1:200), p53 (1:400), alpha-tubulin (1:200) and Hoechst 33342 (2 ug/mL). Cells were labeled for multiplexed imaging on two separate plates: a) Hoechst 33342, MitoTracker Red, phospho-histone H3, and alpha-tubulin, and b) Hoechst 33342, phospho-histone H2A.x, and c-Jun. A final rinse with HBSS (50 uL) was performed before analysis. The primary and secondary antibodies for the proteins were phospho-histone H3 (rabbit anti-phospho-histone H3 and FITC-donkey anti-rabbit IgG), phospho-histone H2A.x (mouse anti-phospho-histone H2A.x and FITC-donkey anti-mouse IgG), c-Jun (rabbit anti-phospho-c-Jun and Cy3-donkey anti-rabbit IgG), p53 (sheep anti-p53 and Cy5-donkey anti-sheep IgG), alpha-tubulin (mouse anti-alpha-tubulin and Cy5-donkey anti-mouse IgG). These antibodies are available as the CellCiphr HepG2 assay kit (Millipore).Digital images of each well were captured using a Cellomics ArrayScan VTI (Thermo Scientific Cellomics) (0.8 NA objective, 0.63x optical coupler, and XF-93 filter set) at 20x magnification. The images were acquired using the autofocus feature of the ArrayScan instrument, which entails the following steps. First, the camera focuses on channel 1 (Hoechst 33342), where nuclei are identified. Second, a Z offset of 1 um is used for capturing mitochondria (MitoTracker Red). […]
SMILES,outcome,AC50
O=C(O)Cc1cc(I)c(Oc2cc(I)c(O)c(I)c2)c(I)c1,inactive,–
CCC(=C(c1ccc(O)cc1)c1ccc(OCCN(C)C)cc1)c1ccccc1,inactive,–
C=C(C)C(=O)OCCC(F)(F)C(F)(F)C(F)(F)C(F)(F)C(F)(F)C(F)(F)F,inactive,–
Cc1cc(CCN2CCN(c3nsc4ccccc34)CC2)cc2c1NC(=O)CC2(C)C,–,29 µM (active)
CCCCCCCCCCCCc1ccccc1S(=O)(=O)O,–,120 µM (active)
CC(C)(C)c1cc(C(C)(C)C)c(O)c(C(C)(C)C)c1,inactive,–
Oc1cc2ccccc2c2ccccc12,–,61.3 µM (active)
C[C@@H]1C[C@H]2[C@@H]3CCC4=CC(=O)C=C[C@]4(C)[C@@]3(F)[C@@H](O)C[C@]2(C)[C@@]1(O)C(=O)COP(=O)(O)O,–,5.23 µM (active)
CCCCC(CC)COC(=O)CCCCC(=O)OCC(CC)CCCC (stereo not given),inactive,–
OCCC(F)(F)C(F)(F)C(F)(F)C(F)(F)C(F)(F)C(F)(F)F,inactive,–
CCCCCCC(=O)O,inactive,–
c1ccc2cc3c(ccc4ccccc43)cc2c1,inactive,–
CC(=O)NC1(c2cccc(F)c2)CCN(CC[C@@]2(c3ccc(Cl)c(Cl)c3)CN(c3ccccc3)C(=O)CO2)CC1,inactive,–
CC#C[C@]1(O)CC[C@H]2[C@@H]3CCC4=CC(=O)CCC4=C3[C@@H](c3ccc(N(C)C)cc3)C[C@@]21C,inactive,–
c1ccc2c(c1)Cc1ccccc1-2,inactive,–
CCCCCCCC(=O)O,inactive,–
Cc1oc(-c2ccccc2)nc1CCOc1ccc(C[C@H](Nc2ccccc2C(=O)c2ccccc2)C(=O)O)cc1,inactive,–
NC(=O)N(O)[C@@H]1C=C[C@H](Oc2cccc(Oc3ccc(F)cc3)c2)C1,inactive,–
CC[C@H](C)[C@@H](C(=O)O)n1sc2ccccc2c1=O,inactive,–
OC1CCCCC1,inactive,–

SMILES,outcome,AC50
COCC(C)OCC(C)O (stereo not given),inactive,–
CCCOC(=O)c1ccc(O)cc1,inactive,–
CCc1ccc(CCOc2ccc(CC3SC(=O)NC3=O)cc2)nc1 (stereo not given),–,57.6 µM (active)
CCC(C)(C)C1CCC(O)CC1 (stereo not given),inactive,–
Nc1cccc2c(N)cccc12,inactive,–
CN1CCC[C@H]1c1cccnc1,inactive,–
c1ccc2c(c1)ccc1ccccc12,inactive,–
COc1cc(CCC(=O)CC(=O)CCc2ccc(O)c(OC)c2)ccc1O,inactive,–
N#C[C@@H]1CC(F)(F)CN1C(=O)CNC1CC2CCC(C1)N2c1ncccn1 (stereo not given in full),inactive,–
CCCCCCCCOC(=O)CCCCCCCCC(=O)OCCCCCCCC,inactive,–
CCOC(=O)CC(O)(CC(=O)OCC)C(=O)OCC,inactive,–
Cc1cc(C)c(O)c(C)c1,inactive,–
CCCCC[C@H](O)CC(=O)CCc1ccc(O)c(OC)c1,inactive,–
CC(C)(C)c1ccc(O)c(C(C)(C)C)c1,inactive,–
CN(C)C=O,inactive,–
CC(C)(C)c1cccc(C(C)(C)C)c1O,inactive,–
O=c1c(-c2ccc(O)cc2)coc2cc(O)ccc12,inactive,–
OC1CCC(C2CCCCC2)CC1 (stereo not given),inactive,–
O=C(OCCOCCOC(=O)c1ccccc1)c1ccccc1,inactive,–
COC(=O)CCCCC(=O)OC,inactive,–
